This note sets out measurements from PubChem BioAssay (Tox21).

Test [1] can be described thus: qHTS assay to identify small molecule antagonists of the thyroid receptor (TR) signaling pathway - cell viability counter screen (AID 743064). Further: nearly all actives have a fitted effect of over 50% in size. Further: potency means the concentration at half of the fitted maximal effect. Summed up: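 Rat GH3 pituitary tumor cells stably expressing two TR response elements driving luciferase were plated, rested 4 h, then dosed with library compounds and T3 (1 nM final). After 23.5 h at 37 °C, CellTiter-Fluor was added for 30 min and fluorescence recorded.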
A general note: In qHTS, concentration-response curves come from the screen itself.

Test [2] is described as follows: qHTS assay to identify small molecule antagonists of the thyroid receptor (TR) signaling pathway (AID 743065). Further: nearly all actives have a fitted effect of over 55% in size. Further: potency means the concentration at half of the fitted maximal effect. Summed up:
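Antagonism measured as loss of luciferase signal in GH3 cells stably carrying a TRE-luciferase reporter, co-treated with compound and T3 (1 nM final) for 23.5 h at 37 C. Viability was read in the same well by CellTiter-Fluor.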

Test [3] concerns thyroid hormone receptor (rat, GH3 cells). As to the kind of experiment: qHTS assay to identify small molecule agonists of the thyroid receptor (TR) signaling pathway (AID 743066; calls by dose curve).
The nature of test [4]: qHTS assay to identify small molecule antagonists of the estrogen receptor alpha (ER-alpha) signaling pathway - cell viability counter screen (AID 743074; calls by dose curve;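 further: HEK293 cells carrying ER-alpha-UAS-bla reporter stimulated with 17beta-estradiol; nearly all actives have a fitted effect of over 45% in size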).
A short description of test [5]: qHTS assay to identify small molecule antagonists of the estrogen receptor alpha (ER-alpha) signaling pathway using the BG1 cell line (AID 743080; calls by dose curve;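 further: BG1 cells stimulated with 17beta-estradiol alongside compound; nearly all actives have a fitted effect of over 25% in size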). Summed up:
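Luciferase inhibition measured with ONE-Glo after 30 min at RT in BG1Luc4E2 cells given test compounds and 17beta-estradiol for 21.5 h at 37 C; CellTiter-Fluor viability read in the same wells beforehand.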

Test [6] is described as follows: qHTS assay to identify small molecule antagonists of the estrogen receptor alpha (ER-alpha) signaling pathway using the BG1 cell line - cell viability counter screen (AID 743081).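 Further: compound given together with 17beta-estradiol as the ER stimulus; nearly all actives have a fitted effect of over 45% in size.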
Another test addresses Aromatase (Homo sapiens) (UniProt P11511). As to the kind of experiment: qHTS assay to identify aromatase inhibitors (AID 743083). Further: nearly all actives have a fitted effect of over 55% in size. Further: potency means the concentration at half of the fitted maximal effect.
Test [7] concerns the target Estrogen receptor (Homo sapiens) (UniProt P03372). As to the kind of experiment: qHTS assay to identify small molecule agonists of the estrogen receptor alpha (ER-alpha) signaling pathway (AID 743075; calls by dose curve;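 further: HEK293 GripTite cells with ER-alpha and UAS-driven beta-lactamase reporter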; further: potency means the concentration at half of the fitted maximal effect).
The target is the same in test [8]. As to the kind of experiment: qHTS assay to identify small molecule agonists of the estrogen receptor alpha (ER-alpha) signaling pathway using the BG1 cell line (AID 743079). Further: nearly all actives have a fitted effect of over 20% in size. Further: potency means the concentration at half of the fitted maximal effect. As to conditions: BG1Luc4E2 cells, ERE-luciferase agonist, 22 h; activation: at 70.3 µM (top of the series).

Calls of active or inactive are those of the source. Unless noted, the call rests on the fitted dose curve; in most records, active means well fitted curve in the direction sought with a large enough effect in the repeat runs; inconclusive means weak or mixed curves; inactive means no such curve, though single readings can be large; an effect the other way counts as inactive or inconclusive.
On the % scale 0 is the no-effect control and ±100 the full control effect.

Chain of Aromatase (Homo sapiens) (P11511 whole entry, looked up): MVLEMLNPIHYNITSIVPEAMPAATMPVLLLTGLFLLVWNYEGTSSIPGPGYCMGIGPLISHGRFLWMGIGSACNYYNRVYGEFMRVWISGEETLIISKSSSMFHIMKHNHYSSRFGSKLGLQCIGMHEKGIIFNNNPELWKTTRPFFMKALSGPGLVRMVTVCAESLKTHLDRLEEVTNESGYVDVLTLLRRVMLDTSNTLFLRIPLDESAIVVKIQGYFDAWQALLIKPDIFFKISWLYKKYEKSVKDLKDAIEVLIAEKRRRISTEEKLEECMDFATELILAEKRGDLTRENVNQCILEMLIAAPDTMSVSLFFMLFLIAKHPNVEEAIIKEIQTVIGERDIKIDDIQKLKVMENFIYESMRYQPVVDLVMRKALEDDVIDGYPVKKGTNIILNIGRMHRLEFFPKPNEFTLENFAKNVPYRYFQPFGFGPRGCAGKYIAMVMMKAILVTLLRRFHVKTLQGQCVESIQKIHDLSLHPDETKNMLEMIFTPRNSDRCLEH
Chain of Estrogen receptor (Homo sapiens) (P03372 whole entry, looked up): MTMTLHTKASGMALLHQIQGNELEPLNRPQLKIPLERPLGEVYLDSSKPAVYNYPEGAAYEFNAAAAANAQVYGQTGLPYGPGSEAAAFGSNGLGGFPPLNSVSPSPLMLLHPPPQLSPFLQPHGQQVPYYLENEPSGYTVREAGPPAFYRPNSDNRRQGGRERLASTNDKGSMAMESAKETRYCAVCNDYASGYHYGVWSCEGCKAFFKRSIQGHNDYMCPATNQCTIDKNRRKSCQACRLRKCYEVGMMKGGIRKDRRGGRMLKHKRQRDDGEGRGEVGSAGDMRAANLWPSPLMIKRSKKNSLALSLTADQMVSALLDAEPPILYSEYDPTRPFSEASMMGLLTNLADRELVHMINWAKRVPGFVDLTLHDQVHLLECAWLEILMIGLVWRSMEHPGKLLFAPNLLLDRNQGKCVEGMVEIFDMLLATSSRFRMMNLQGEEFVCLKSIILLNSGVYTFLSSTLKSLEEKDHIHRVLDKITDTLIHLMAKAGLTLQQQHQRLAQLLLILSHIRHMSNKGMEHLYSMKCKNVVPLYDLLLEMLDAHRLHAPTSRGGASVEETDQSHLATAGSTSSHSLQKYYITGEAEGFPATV

With `CC[C@H](C)[C@@H]1NC(=O)[C@H](Cc2ccc(O)cc2)NC(=O)[C@@H](N)CSSC[C@@H](C(=O)N2CCC[C@H]2C(=O)N[C@@H](CC(C)C)C(=O)NCC(N)=O)NC(=O)[C@H](CC(N)=O)NC(=O)[C@H](CCC(N)=O)NC1=O`, the Potency result in test [1], in [2], in test [3], in test [4], in test [5] and in test [6] was “inactive” each time. In addition, the Potency result with Aromatase (Homo sapiens) is “inactive”.
`Cn1cc(NC(=O)c2cc(NC(=O)c3cc(NC=O)cn3C)cn2C)cc1C(=O)NCCC(=N)N`: the Potency entry (in test [1]; in test [2]; in [3]; in [4]; in test [6]; with Aromatase (Homo sapiens)) was “inactive” throughout.
On to `CCC(=O)OCC(=O)[C@@]1(OC(=O)CC)[C@H](C)C[C@H]2[C@H]3[C@H]([C@@H](O)C[C@@]21C)[C@@]1(C)C=CC(=O)C=C1C[C@H]3Cl`, for which the Potency result in test [1], in test [2], in test [3], in test [4], in test [7] and in test [6] was “inactive” each time. Moreover, the Potency entry with Aromatase (Homo sapiens) was “inactive”.
With `CO/N=C(\C(=O)N[C@@H]1C(=O)N2C(C(=O)O)=C(CSc3nnnn3C)CS[C@H]12)c1csc(N)n1`, the Potency entry in test [1], in [2], in test [3], in test [4], in [7] and in [8] was “inactive” throughout. For the same compound, the Potency result (in [6]; with Aromatase (Homo sapiens)) was “inactive” each time.
As for `CCCC(=O)O[C@]1(C(=O)COC(=O)CC)[C@@H](C)C[C@H]2[C@@H]3CCC4=CC(=O)C=C[C@]4(C)[C@@]3(F)[C@@H](O)C[C@@]21C`, the Potency result in [1], in test [2], in test [3], in test [4], in test [7] and in test [8] was “inactive” throughout. Besides, in the test with Aromatase (Homo sapiens), the Potency entry is “inactive”.
As for `COc1ccc(CNCC(O)COc2ccc3[nH]c(=O)ccc3c2)cc1OC` (configuration not stated), the Potency entry (in test [1]; in test [2]; in test [3]; in [4]; in test [6]; with Aromatase (Homo sapiens)) was “inactive” each time.
On to `O=P(O)(O)C(O)(Cc1cnc2ccccn12)P(=O)(O)O`, for which the Potency result in [1], in test [2], in [3], in test [4], in test [7] and in [8] was “inactive” throughout. For the same compound, the Potency entry (in [5]; in the test with Aromatase (Homo sapiens)) was “inactive” throughout.
Consider `Cc1ccccc1CNc1ncnc2c1ncn2[C@@H]1O[C@H](CO)[C@@H](O)[C@H]1O`, for which the Potency result in test [1], in test [2], in test [3], in test [4], in [8] and in [5] was “inactive” each time. Also, in test [6], the Potency entry is “inactive”.
Regarding `CC(C)(C)C1(O)CCN2CC3c4ccccc4CCc4cccc(c43)C2C1` (configuration not stated), the Potency in test [1] is 26.6 µM (active); in test [2], 23.7 µM (active); with Aromatase (Homo sapiens), 29.8 µM (active). In addition, the Potency entry in [3], in [4], in [7] and in test [6] was “inactive” in each case.
Regarding `CCCN(CC)C(CC)C(=O)Nc1c(C)cccc1C` (configuration not stated), the Potency result in test [1], in test [2], in test [3], in test [4], in test [7] and in [8] was “inactive” each time. Also, the Potency result (in test [5]; with Aromatase (Homo sapiens)) was “inactive” each time.
For `CC(C)(C)CC(=O)OCC(=O)[C@@]12OC(C)(C)O[C@@H]1C[C@H]1[C@@H]3CCC4=CC(=O)C=C[C@]4(C)[C@@]3(F)[C@@H](O)C[C@@]12C`, the Potency result (in test [1]; in test [2]; in [3]; in test [4]; in test [8]; with Aromatase (Homo sapiens)) was “inactive” each time.
For `C[C@H]1C[C@H]2[C@@H]3CCC4=CC(=O)C=C[C@]4(C)[C@@]3(F)[C@@H](O)C[C@]2(C)[C@@]1(O)C(=O)CCl`, the Potency result in test [1], in test [2], in [3], in test [4], in test [7] and in test [8] was “inactive” in each case. Further, the Potency result with Aromatase (Homo sapiens) is “inactive”.
Regarding `CCCCCCCCCCCC(=O)OC[C@@H](O)C1OC[C@H](O)[C@H]1O` (some centres not stated), the Potency result (in test [1]; in test [2]; in test [3]; in test [4]; in test [6]; with Aromatase (Homo sapiens)) was “inactive” throughout.
With `CC(=O)[C@@]1(O)CC[C@H]2[C@@H]3C=C(Cl)C4=CC(=O)CC[C@]4(C)[C@H]3CC[C@@]21C`, the Potency result (in test [1]; in [3]; in [4]; in [7]; with Aromatase (Homo sapiens)) was “inactive” each time. Also, the Potency in test [2] and in test [8] was 29.8 µM (active) in each case.
For `CCCCC[C@H](O)/C=C/[C@@H]1[C@H]2C/C(=C/CCCC(=O)O)O[C@H]2C[C@H]1O`, the Potency result (in [1]; in [2]; in test [3]; in [4]; in [8]; in the test with Aromatase (Homo sapiens)) was “inactive” each time.
Turning to `CC(/C=C/C=C(\C)C(=O)O[C@@H]1O[C@H](CO[C@@H]2O[C@H](CO)[C@@H](O)[C@H](O)[C@H]2O)[C@@H](O)[C@H](O)[C@H]1O)=C\C=C\C=C(C)\C=C\C=C(/C)C(=O)O[C@@H]1O[C@H](CO[C@@H]2O[C@H](CO)[C@@H](O)[C@H](O)[C@H]2O)[C@@H](O)[C@H](O)[C@H]1O`, the Potency entry in test [1], in test [2], in [3], in [4] and in test [6] was “inactive” in each case.
On to `O=C1N=C2SCCN2C(=O)C1Cc1ccc(Cl)cc1` (configuration not stated), for which the Potency entry in test [1], in [2], in test [3], in test [4] and in [6] was “inactive” in each case.
As for `NC(N)=NCC1COc2ccccc2O1` (configuration not stated), the Potency entry in test [1], in test [2], in [3], in [4], in [7] and in [8] was “inactive” in each case. The Potency entry (in test [5]; in the test with Aromatase (Homo sapiens)) was “inactive” throughout.
`C[C@]12CC[C@@H]3c4ccc(OC(=O)c5ccccc5)cc4CC[C@H]3[C@@H]1CC[C@@H]2O`: the Potency result (in test [1]; in [2]; in test [3]; in test [4]; in test [6]; with Aromatase (Homo sapiens)) was “inactive” each time. Besides, the Potency in [7] is 0.0007 µM [inconclusive] (active). Besides, the activation in test [8] was 82.8% (active).
Regarding `CCOC(=O)[C@H](CCc1ccccc1)N[C@H]1CCCN2CCC[C@@H](C(=O)O)N2C1=O`, the Potency entry (in [1]; in test [2]; in [3]; in test [4]; in test [6]; with Aromatase (Homo sapiens)) was “inactive” each time.
`C[C@]12CC[C@@H]3c4ccc(OS(=O)(=O)O)cc4CC[C@H]3[C@@H]1CCC2=O`: the Potency result in test [1], in [2], in test [3], in [4] and in test [6] was “inactive” each time.
`C[C@]12CCC(=O)C=C1CC[C@@H]1[C@@H]2[C@@H](O)C[C@@]2(C)[C@H]1CC[C@]2(O)C(=O)COP(=O)(O)O`: the Potency entry (in [1]; in [2]; in [3]; in [4]; in [6]; with Aromatase (Homo sapiens)) was “inactive” in each case. Also, the Potency in test [8] is 29.8 µM (active).
